HEK cytotox: kills HEK 293 cells; HEK 293 viability, ATP luminescence (CellTiter-Glo), 48-72 h; Potency, µM (doses to about 115 µM), for the others: top-dose activity change, negative = cytotoxicity, actives largely listed as inhibitors; 6.6% of 94,000 active; AID 1345083; note: nearly all actives have a fitted effect of over 60% in size
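HEK 293 cells seeded at 250 cells/well were exposed to compound for 48 or 72 hr at 37 degree Celsius. Viability taken as ATP content by CellTiter-Glo luminescence.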
FLuc inh: inhibitors of firefly (Photinus pyralis) luciferase. P08659. purified P. pyralis luciferase, luminescence, biochemical. Potency, µM (highest dose often 115 µM), actives largely listed as inhibitors. 2.5% of 76,000 active. AID 1347043; note: nearly all actives have a fitted effect of over 65% in size
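Cell-free enzyme assay, 10nM P. pyralis luciferase, luciferin and ATP each at 10uM. Inhibition profiled over a 6-point titration, read as luminescence.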
NPR1 antag: antagonists of human natriuretic peptide receptor Npr1 | P16066 | HEK293 hNpr1 GloSensor cGMP, ANP-stimulated luminescence | Potency, µM (top dose mostly 46.3 µM), inactives show at the top dose activity change, negative = inhibition, actives largely listed as inhibitors | 1.6% of 76,000 active; calls by dose curve; note: nearly all actives have a fitted effect of over 60% in size
Target sequence (P16066 whole entry, looked up): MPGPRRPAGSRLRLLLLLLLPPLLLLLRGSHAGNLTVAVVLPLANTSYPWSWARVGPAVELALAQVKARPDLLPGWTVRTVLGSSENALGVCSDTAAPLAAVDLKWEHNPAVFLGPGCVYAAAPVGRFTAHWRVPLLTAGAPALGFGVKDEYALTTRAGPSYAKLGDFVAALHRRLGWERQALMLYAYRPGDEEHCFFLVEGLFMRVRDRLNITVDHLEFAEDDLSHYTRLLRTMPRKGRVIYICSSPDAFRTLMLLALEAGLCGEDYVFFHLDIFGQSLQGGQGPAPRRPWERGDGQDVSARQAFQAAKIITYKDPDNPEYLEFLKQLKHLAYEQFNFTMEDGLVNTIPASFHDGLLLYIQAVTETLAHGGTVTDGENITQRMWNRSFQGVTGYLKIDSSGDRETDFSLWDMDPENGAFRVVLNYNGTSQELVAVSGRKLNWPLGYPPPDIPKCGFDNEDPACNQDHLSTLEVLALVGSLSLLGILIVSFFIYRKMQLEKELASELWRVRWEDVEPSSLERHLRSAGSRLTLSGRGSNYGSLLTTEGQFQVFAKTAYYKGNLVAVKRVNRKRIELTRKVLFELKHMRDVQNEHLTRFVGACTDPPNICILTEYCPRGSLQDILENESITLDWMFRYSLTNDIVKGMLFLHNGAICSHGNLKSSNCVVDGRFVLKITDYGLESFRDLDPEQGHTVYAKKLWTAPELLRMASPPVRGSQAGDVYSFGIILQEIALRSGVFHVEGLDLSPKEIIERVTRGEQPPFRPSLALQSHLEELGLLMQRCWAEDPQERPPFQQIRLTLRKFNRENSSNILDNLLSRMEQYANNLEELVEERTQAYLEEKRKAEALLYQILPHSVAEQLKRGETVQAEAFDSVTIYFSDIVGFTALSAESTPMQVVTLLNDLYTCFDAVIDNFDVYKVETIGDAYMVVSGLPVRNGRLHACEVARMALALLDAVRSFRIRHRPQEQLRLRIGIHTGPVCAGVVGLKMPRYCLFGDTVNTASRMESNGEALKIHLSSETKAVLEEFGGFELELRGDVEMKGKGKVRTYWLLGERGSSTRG
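HEK293 cells stably expressing human Npr1 and cGMP GloSensor pGS-40F, loaded 2 h with 2% GloSensor reagent, given compound 30 min at room temperature. Luminescence read before and 20 min after 0.1 nM hNppA.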
SNCA viab count: cell viability loss counter-screen | HEK-293-SNCA-luc viability, GF-AFC fluorescence, 24 h | Potency, µM (titrated, usually from 57.1 µM), for the others: at the top dose activity change, negative = cytotoxicity, hits mostly cytotoxic | 0.12% of 150,000 active;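 note: 0% = DMSO-treated cells and -100% = medium-only wells without cells; nearly all actives have a fitted effect of over 30% in size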
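Cytotoxicity counterscreen: after 24 h compound treatment of genome-edited SNCA-luciferase HEK-293 cells, live-cell protease substrate GF-AFC read by fluorescence after 30 min; activity scaled between DMSO (0%) and medium-only (-100%), curves Hill-fitted.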
SNCA expr inhib: SNCA gene expression inhibition; AID 1671194; Potency, µM (titrated, usually from 57.2 µM), without a hit: at the top dose activity change, negative = inhibition, most hits filed as inhibitors; 0.17% of 140,000 active; HEK-293 SNCA-luciferase knock-in, luminescence, 24 h;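 note: plate controls were DMSO cells for no effect and cell-free wells for full effect; nearly all actives have a fitted effect of over 45% in size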
3T3 cytotox: NIH 3T3 cell cytotoxicity | Potency, µM (top dose mostly 96.7 µM), for the others: top-dose activity change, negative = cytotoxicity, most hits filed as inhibitors | 4.3% of 94,000 active | NIH 3T3 viability, CellTiter-Glo ATP luminescence, 48-72 h; note: nearly all actives have a fitted effect of over 55% in size
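Luminescent ATP readout (CellTiter-Glo, 10 min RT) after 48 or 72 hr compound exposure of NIH 3T3 cells seeded at 400 cells/well in 1536-well format; quantitative HTS.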
* marks the source's active call; other numbers are inactive results; ! = a repeat was not active; [ ] = another dose, or the depositor's remark. A selection: hits, their analogues and other compounds. The true share with any hit is near 7.4%. Unless noted, calls come from the whole dose curve; as a rule, active = well fitted curve in the direction sought with a large enough effect; inconclusive = small, poorly fitted or top-dose-only effect, or another doubt; inactive = no such curve, though single readings can be large; an effect the other way counts as inactive or inconclusive. Unless noted, % is set by controls: 0 for no effect and ±100 for the full control effect; potency is the fitted concentration of half-maximal effect.

Screening Cc1ccc2nc(NC(=O)Cn3nc4c(cc3=O)CCCCC4)sc2c1 returned HEK cytotox inconclusive, FLuc inh 35µM*, NPR1 antag 2%, SNCA viab count 1%, SNCA expr inhib 15% and 3T3 cytotox -17%.
For CC(C)CCN1CCOc2cc([S+](=O)([O-])Nc3cccnc3)ccc2C1 the results were HEK cytotox inconclusive, FLuc inh inactive, NPR1 antag -19%[70.6 µM], SNCA viab count -4%[87.6 µM], SNCA expr inhib 14%[87.6 µM] and 3T3 cytotox 28µM*.
CC(=O)NC[C@@H]1C=C(C)[C@H](Cc2nc3ccc(F)cc3[nH]2)C[C@H]1C(C)C was read as HEK cytotox 45µM*, FLuc inh inactive, NPR1 antag -15%[70.6 µM], SNCA viab count -26%[87.6 µM], SNCA expr inhib -15%[87.6 µM] and 3T3 cytotox 79µM*.
`COC(=O)[C@@H]1Cc2ncn(C)c2CN1S(=O)(=O)Cc1ccccc1` gave HEK cytotox 3%[172 µM], FLuc inh inactive, NPR1 antag 2%[70.6 µM], SNCA viab count -20%[87.6 µM], SNCA expr inhib -12%[87.6 µM] and 3T3 cytotox 5%[174 µM].
`Cc1ccccc1C(=O)N1CC(C(=O)N(C)C)C2(CCOCC2)C1` (stereo not given) gave HEK cytotox 1%, FLuc inh inactive, NPR1 antag 3%, SNCA viab count 17%, SNCA expr inhib 31% and 3T3 cytotox -3%.
For COc1ccccc1-c1nccc2c(=O)cc(C3=CCOCC3)oc12 the results were HEK cytotox 63µM*, FLuc inh inactive, NPR1 antag -1%[70.6 µM], SNCA viab count -16%[87.6 µM], SNCA expr inhib -27%[87.6 µM] and 3T3 cytotox 13µM*.
Screening CC(=O)NC1CCN(C(=O)c2ccc(-c3cccs3)cc2)CC1 returned HEK cytotox 3%[172 µM], SNCA viab count -2%[12.5 µM], SNCA expr inhib 25%[87.6 µM] and 3T3 cytotox -19%[138 µM].
`O=C(NCc1cc(F)ccc1F)C1CCN(c2cn[nH]c(=O)c2)C1` (stereo not given) gave HEK cytotox 1%, FLuc inh inactive, NPR1 antag 5%, SNCA viab count -1%, SNCA expr inhib -8% and 3T3 cytotox -7%.
Screening Cn1c(CO[C@H]2CN(Cc3cnc4ccccc4c3)C[C@H]2F)nc2ccccc21 returned HEK cytotox 79µM*, FLuc inh inactive, NPR1 antag inconclusive, SNCA viab count -23%[87.6 µM], SNCA expr inhib 0%[87.6 µM] and 3T3 cytotox inconclusive.
COc1ccccc1Nc1ccnc(N2CCC(C(=O)NCCSC)CC2)n1 was read as HEK cytotox inconclusive, SNCA viab count -14%, SNCA expr inhib -10% and 3T3 cytotox 40µM*.
For O=C(CNC(=O)c1ccc(-c2cnc3ccccc3c2)cc1)NCC1CCCCC1 the results were HEK cytotox 40µM* and 3T3 cytotox inconclusive.
Cc1ccc(CNC(=O)CCc2ccc3c(c2)CN(C(=O)NC(C)C)CCO3)o1 was read as HEK cytotox inactive, FLuc inh inactive, NPR1 antag 3%, SNCA viab count 2%[12.5 µM], SNCA expr inhib inconclusive and 3T3 cytotox -5%.
For CCNC(=O)N1CCCC(c2noc(COc3ccccc3)n2)C1 (stereo not given) the results were HEK cytotox -11%, FLuc inh 32µM*, NPR1 antag -25%, SNCA viab count -15%[12.5 µM], SNCA expr inhib -33% and 3T3 cytotox -28%.
Screening COc1ccccc1-c1ccc(CN2CCCCC2C(=O)N2CCOCC2)cc1 (stereo not given) returned HEK cytotox inconclusive, SNCA viab count 7%, SNCA expr inhib -4% and 3T3 cytotox -38%.
Cc1nn(C)c(C)c1CCNC(=O)CCC[C@@H]1[C@H]2CCCN3CCC[C@@H](CN1Cc1ccccc1)[C@@H]23 was read as HEK cytotox 9%, FLuc inh inactive, NPR1 antag -1%, SNCA viab count -2%, SNCA expr inhib -7% and 3T3 cytotox -1%.
Screening O=C1CC2(CCN(Cc3cccs3)CC2)Oc2cc(Cl)ccc21 returned HEK cytotox inconclusive, FLuc inh 16µM*!, NPR1 antag 0%, SNCA viab count 1%, SNCA expr inhib 108% and 3T3 cytotox inconclusive.
O=C(O)c1ccc(CC2CCN(Cc3cnc(-c4ccco4)nc3)C2)cc1 (stereo not given) was read as HEK cytotox inactive, FLuc inh inactive, NPR1 antag 5%, SNCA viab count -11%, SNCA expr inhib -10% and 3T3 cytotox -20%.
Screening CN1C[C@@H](NC(=O)Nc2ccc(F)cc2F)C[C@H]1c1nc(-c2ccc(Cl)cc2)no1 returned HEK cytotox inconclusive, FLuc inh 71µM*, NPR1 antag inconclusive, SNCA viab count -2%[87.6 µM], SNCA expr inhib 10%[87.6 µM] and 3T3 cytotox -18%[174 µM].
CCS(=O)(=O)c1ccc2oc([C@H]3CCN(Cc4ccc(OC)cc4)C3)nc2c1 was read as HEK cytotox 63µM*, FLuc inh inactive, NPR1 antag inconclusive, SNCA viab count -18%[87.6 µM], SNCA expr inhib 0%[87.6 µM] and 3T3 cytotox inconclusive.
COc1ccc(CNC(=O)C2CCN(c3nccc(Nc4ccccc4OC)n3)CC2)cc1 was read as HEK cytotox inconclusive, SNCA viab count -26%, SNCA expr inhib -10% and 3T3 cytotox inconclusive.
For O=C(c1nc2sccn2c1-c1cccnc1)N1CCCCC1 the results were HEK cytotox inactive, SNCA viab count -21%[87.6 µM], SNCA expr inhib -15%[87.6 µM] and 3T3 cytotox -3%[138 µM].
For C[C@H]1[C@@H]2[C@H]3OC(=O)[C@@H](C)[C@@H]3CC[C@@]2(C)CC[C@@H]1NC(=O)COc1ccccc1 the results were HEK cytotox inconclusive, FLuc inh inactive, NPR1 antag 0%[70.6 µM], SNCA viab count 5%[87.6 µM], SNCA expr inhib 3%[87.6 µM] and 3T3 cytotox -28%[138 µM].
Screening O=C(c1ccncc1)N1CCCN(c2ccnc3ccnn23)CC1 returned HEK cytotox -20%[172 µM], SNCA viab count 0%[87.6 µM], SNCA expr inhib 13%[87.6 µM] and 3T3 cytotox -30%[138 µM].
`Cc1ccccc1CCC1CCCN(C(=O)C2(C)CC2)C1` (stereo not given) gave HEK cytotox 22µM*, FLuc inh inconclusive, NPR1 antag -7%, SNCA viab count -3%, SNCA expr inhib 40% and 3T3 cytotox inconclusive.
`COc1ccc(-c2ccc3c(c2)C(=O)N2CC[C@H](NC(=O)c4cccs4)[C@H]2C(=O)N3)cc1` gave HEK cytotox inactive, FLuc inh 25µM*, NPR1 antag 3%, SNCA viab count 4%, SNCA expr inhib 20% and 3T3 cytotox -6%.

Screening data deposited in PubChem by National Center for Advancing Translational Sciences (NCATS).
